Test results taken from PubChem BioAssay (NCI).
Compounds without any hit were thinned out: in the full panel of roughly 83,000, 20% have a hit.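 Assay: single dose, 48 h. Readout: percent growth (0 = no net growth; negative = cell death). Active: <10.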 Active and inactive are the calls of the source.

Experiments:
Assay in all cases: NCI-60 one-dose screen, 48 h (100 = growth as untreated, 0 = no growth, -100 = all killed)
Settings in all cases: 10 µM unless noted
HCT-15 colon = system: HCT-15 colon
HT29 colon = system: HT29 colon
SNB-75 CNS = system: SNB-75 CNS
SNB-19 CNS = system: SNB-19 CNS
U251 CNS = system: U251 CNS
PC-3 prostate = system: PC-3 prostate
SK-MEL-5 melanoma = system: SK-MEL-5 melanoma
UACC-62 melanoma = system: UACC-62 melanoma
LOX IMVI melanoma = system: LOX IMVI melanoma
SK-MEL-28 melanoma = system: SK-MEL-28 melanoma

Measured: growth

S=C(c1ccc2c(c1)OCO2)N1CCN(c2cccc(Cl)c2)CC1
active: HT29 colon 4.72% | SK-MEL-5 melanoma -10.8%
inactive: HCT-15 colon 24.1% | SNB-75 CNS 12.5% | SNB-19 CNS 40.4% | U251 CNS 28.5% | PC-3 prostate 15.9% | UACC-62 melanoma 25.4% | LOX IMVI melanoma 45.4% | SK-MEL-28 melanoma 53.5%

COc1ccc(-c2cc(-c3ccccc3)nc(N3CCN(CCNc4ccnc5cc(Cl)ccc45)CC3)n2)cc1
active: HCT-15 colon -82% | HT29 colon -67.6% | U251 CNS 0.46% | SK-MEL-5 melanoma -98.6% | LOX IMVI melanoma -95.1% | SK-MEL-28 melanoma -93.1%
inactive: SNB-75 CNS 83.6% | SNB-19 CNS 72.7% | PC-3 prostate 32.4% | UACC-62 melanoma 62.2%

Cc1ccc(-c2nc(N3CCNCC3)c3oc(-c4ccc(C)cc4)nc3n2)cc1
active: HCT-15 colon -88% | HT29 colon -94.7% | U251 CNS -98.5% | PC-3 prostate -90.2% | LOX IMVI melanoma -79.6%
inactive: SNB-75 CNS 89% | SNB-19 CNS 39.1% | SK-MEL-5 melanoma 96.5% | UACC-62 melanoma 95.4% | SK-MEL-28 melanoma 83.6%

COc1cccc(C(=O)NNc2nc(Cl)nc(Cl)n2)c1
inactive: HCT-15 colon 98.2% | HT29 colon 98.8% | SNB-75 CNS 87.4% | SNB-19 CNS 93% | U251 CNS 99.2% | PC-3 prostate 97.4% | SK-MEL-5 melanoma 96.1% | UACC-62 melanoma 101% | LOX IMVI melanoma 97% | SK-MEL-28 melanoma 105%

CN(C)CCCNC(=O)c1cncnc1Nc1ccc(OCc2cccc(F)c2)c(Cl)c1
active: HCT-15 colon -37.6% | HT29 colon -49.7% | SNB-75 CNS -18.2% | U251 CNS -52.5% | PC-3 prostate 0.306% | UACC-62 melanoma -84.7% | LOX IMVI melanoma -88.1% | SK-MEL-28 melanoma -86.1%
inactive: SNB-19 CNS 57.3% | SK-MEL-5 melanoma 61.3%

O=C(/C=C/c1ccccc1)c1ccc(Nc2nc(Nc3ccc(F)cc3)nc(Nc3ccc(Cl)cc3)n2)cc1
inactive: HCT-15 colon 86.7% | HT29 colon 83.5% | SNB-75 CNS 95% | SNB-19 CNS 101% | U251 CNS 78.9% | PC-3 prostate 74.5% | SK-MEL-5 melanoma 79% | UACC-62 melanoma 100% | LOX IMVI melanoma 85.1% | SK-MEL-28 melanoma 90.9%

CCc1n(Cc2ccc3ccccc3n2)cc[n+]1Cc1ccc2ccccc2n1
inactive: HCT-15 colon 92.2% | SNB-75 CNS 29.5% | SNB-19 CNS 20.9% | U251 CNS 12.3% | PC-3 prostate 19% | UACC-62 melanoma 12.4% | LOX IMVI melanoma 26.1% | SK-MEL-28 melanoma 15.9%
active: HT29 colon -4.83% | SK-MEL-5 melanoma -36.3%

CCN1C(=O)N(CC)C2C1NN=c1s/c(=C\c3ccc[nH]3)c(=O)n12 (stereo not given)
inactive: HCT-15 colon 24.4% | SNB-19 CNS 24.9% | PC-3 prostate 19.6% | SK-MEL-5 melanoma 30% | UACC-62 melanoma 25.7% | LOX IMVI melanoma 43% | SK-MEL-28 melanoma 46%
active: HT29 colon -10.4% | SNB-75 CNS -23.6% | U251 CNS 9.08%

COc1ccc2c(c1)/C(=N/c1n[nH]c(=S)s1)C(=O)N2
inactive: HCT-15 colon 104% | HT29 colon 105% | SNB-75 CNS 75.4% | SNB-19 CNS 99.1% | U251 CNS 93.8% | PC-3 prostate 91.2% | SK-MEL-5 melanoma 91.2% | UACC-62 melanoma 94.8% | LOX IMVI melanoma 95.8% | SK-MEL-28 melanoma 107%

O=C(CI)NC(=O)NC(=O)NCc1ccccc1
active: LOX IMVI melanoma -77.7%
inactive: HCT-15 colon 17.4% | HT29 colon 17.2% | SNB-75 CNS 81.4% | SNB-19 CNS 101% | U251 CNS 84% | PC-3 prostate 93.9% | SK-MEL-5 melanoma 56.1% | UACC-62 melanoma 79.3% | SK-MEL-28 melanoma 49.4%

N#C/C(=C\c1cn(Cc2ccccc2)c2ccccc12)C(=O)Nc1ncc(Cc2ccccc2Cl)s1
active: SNB-75 CNS -12.7% | U251 CNS -9.08% | UACC-62 melanoma -40.4%
inactive: HCT-15 colon 35.7% | HT29 colon 28.2% | SNB-19 CNS 72.4% | PC-3 prostate 40.6% | SK-MEL-5 melanoma 57.6% | LOX IMVI melanoma 24.7% | SK-MEL-28 melanoma 29.9%

CC(=O)/C(=C/c1ccc([N+](=O)[O-])cc1)C(=O)c1ccccc1
inactive: HCT-15 colon 60.6% | HT29 colon 41.1% | SNB-75 CNS 88.5% | SNB-19 CNS 92.5% | U251 CNS 71.3% | PC-3 prostate 63.4% | SK-MEL-5 melanoma 87.5% | UACC-62 melanoma 77.2% | SK-MEL-28 melanoma 91.6%
active: LOX IMVI melanoma -28.5%

Cc1ccc(/C=C/C(=O)Nc2ncc(Cc3ccc(F)cc3)s2)o1
inactive: HCT-15 colon 22% | HT29 colon 21.6% | SNB-75 CNS 52.1% | SNB-19 CNS 68.7% | U251 CNS 47.5% | PC-3 prostate 38.4% | SK-MEL-5 melanoma 45.3% | UACC-62 melanoma 31.5% | LOX IMVI melanoma 40.6% | SK-MEL-28 melanoma 59.7%

COc1cc(-c2nc3sccn3c2-c2ccnc(NCCNS(=O)(=O)c3ccc(Cl)cc3)n2)ccc1F
inactive: HCT-15 colon 20.6% | HT29 colon 22.8% | SNB-75 CNS 85.6% | SNB-19 CNS 78.8% | U251 CNS 55.6% | PC-3 prostate 13.1% | LOX IMVI melanoma 19.2% | SK-MEL-28 melanoma 44.9%
active: SK-MEL-5 melanoma -14.7% | UACC-62 melanoma -45.3%

CCOC(=O)C1=C(C)C(Cl)=N/C1=C\c1[nH]c(Cl)c(C)c1C(=O)OCC
inactive: HCT-15 colon 99.1% | HT29 colon 91.9% | SNB-75 CNS 84.5% | SNB-19 CNS 101% | U251 CNS 94.1% | PC-3 prostate 76.3% | SK-MEL-5 melanoma 96.8% | UACC-62 melanoma 97.4% | LOX IMVI melanoma 93.9% | SK-MEL-28 melanoma 122%

CS(=O)(=O)c1ccc(NC(=O)c2ccccc2)nc1
inactive: HCT-15 colon 104% | HT29 colon 83.6% | SNB-75 CNS 104% | SNB-19 CNS 95.7% | U251 CNS 102% | PC-3 prostate 93.6% | SK-MEL-5 melanoma 101% | UACC-62 melanoma 95.4% | LOX IMVI melanoma 98.6% | SK-MEL-28 melanoma 112%

CN1CCN(C(=O)[C@@]2(C)CC[C@]3(C)CC[C@]4(C)C(=CC[C@@H]5[C@@]6(C)CCC(=O)NC(C)(C)[C@@H]6CC[C@]54C)[C@@H]3C2)CC1
inactive: HCT-15 colon 30.3% | SNB-75 CNS 87.3% | SNB-19 CNS 79.4% | U251 CNS 40.4% | PC-3 prostate 27.4% | UACC-62 melanoma 26.4%
active: HT29 colon 3.61% | SK-MEL-5 melanoma -41% | LOX IMVI melanoma 8.99% | SK-MEL-28 melanoma -6.92%

C=C1C(=O)O[C@H]2[C@H]1CC/C(COC(=O)c1cc3cc(Cl)ccc3[nH]1)=C\CC[C@@]1(C)O[C@@H]21
inactive: SNB-19 CNS 12.6%
active: HCT-15 colon -61.1% | HT29 colon -75.9% | SNB-75 CNS -97.3% | U251 CNS -88.8% | PC-3 prostate -56.3% | SK-MEL-5 melanoma -88.6% | UACC-62 melanoma -78.7% | LOX IMVI melanoma -93.2% | SK-MEL-28 melanoma -83.3%

O=C(NNC(=O)c1ccc(NC(=O)c2ccccn2)cc1)Nc1ccc2ccccc2c1
inactive: HCT-15 colon 105% | HT29 colon 109% | SNB-75 CNS 109% | SNB-19 CNS 91.8% | U251 CNS 101% | PC-3 prostate 107% | SK-MEL-5 melanoma 102% | UACC-62 melanoma 108% | LOX IMVI melanoma 115% | SK-MEL-28 melanoma 110%

COc1ccc(C(=S)N2CCN(c3ccc(Cl)cc3)CC2)cc1
inactive: HCT-15 colon 116% | HT29 colon 102% | SNB-75 CNS 112% | SNB-19 CNS 86.3% | U251 CNS 101% | PC-3 prostate 103% | SK-MEL-5 melanoma 96.8% | UACC-62 melanoma 84.5% | LOX IMVI melanoma 104% | SK-MEL-28 melanoma 110%

NC1(CO)COC(c2ccccc2)OC1 (stereo not given)
inactive: HCT-15 colon 113% | HT29 colon 96.7% | SNB-75 CNS 120% | SNB-19 CNS 111% | U251 CNS 97.5% | PC-3 prostate 99% | SK-MEL-5 melanoma 96.1% | UACC-62 melanoma 111% | LOX IMVI melanoma 107% | SK-MEL-28 melanoma 118%

Cn1c(=O)c2[nH]c(SCC(=O)Nc3ccc(C(=O)/C=C/c4ccccc4Cl)cc3)nc2n(C)c1=O
inactive: HCT-15 colon 92.5% | HT29 colon 119% | SNB-75 CNS 77.1% | SNB-19 CNS 97.1% | U251 CNS 91.9% | PC-3 prostate 93.4% | SK-MEL-5 melanoma 90% | UACC-62 melanoma 95.6% | LOX IMVI melanoma 96.4% | SK-MEL-28 melanoma 99.9%

CCOC(=O)c1cnc2c(N=Nc3ccc(OC)cc3)c(N)nn2c1N
inactive: HCT-15 colon 102% | HT29 colon 99.3% | SNB-75 CNS 106% | SNB-19 CNS 98.6% | U251 CNS 105% | PC-3 prostate 98.7% | SK-MEL-5 melanoma 96.2% | UACC-62 melanoma 97.3% | LOX IMVI melanoma 110% | SK-MEL-28 melanoma 114%

Cc1ccc(C)c(/C=C2\CN(C(=O)OC(C)(C)C)C/C(=C\c3cc(C)ccc3C)C2=O)c1
inactive: HCT-15 colon 19.4% | SNB-75 CNS 78.5% | SNB-19 CNS 59.9% | U251 CNS 15.9% | PC-3 prostate 46.6% | SK-MEL-5 melanoma 45% | UACC-62 melanoma 37.3% | SK-MEL-28 melanoma 41.3%
active: HT29 colon 9.93% | LOX IMVI melanoma 0.926%

COc1cc(OC)c(/C=C/C(=O)c2c(O)cc(OC)c(C3CCN(C)CC3)c2OC)c(OC)c1
active: HCT-15 colon -58.1% | HT29 colon -73.4% | SNB-75 CNS -8.19% | SNB-19 CNS -55.9% | U251 CNS -85.6% | PC-3 prostate -16.1% | SK-MEL-5 melanoma -99% | UACC-62 melanoma -83.9% | LOX IMVI melanoma -93.3% | SK-MEL-28 melanoma -100%

Cc1ccc2c(-n3nc(C#N)c(C#N)c3N)cc(=O)[nH]c2c1
inactive: HCT-15 colon 87.9% | HT29 colon 93.7% | SNB-75 CNS 110% | SNB-19 CNS 88.6% | U251 CNS 86.4% | PC-3 prostate 71.1% | SK-MEL-5 melanoma 93.5% | UACC-62 melanoma 80.2% | LOX IMVI melanoma 81% | SK-MEL-28 melanoma 94.1%
